About 14,000 (4.5%) of roughly 310,000 compounds showed an effect of 50% or more. Effects have a minus sign here. Shown is part of a subset that was picked to be rich in strong results.
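Further: peak tail current of the secondary pulse compared with the same well before compound.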

The target of the experiment is human ether-à-go-go-related gene (hERG) potassium channel (human, UniProt Q12809). The experiment is described as follows: primary screen, population patch clamp on CHO cells stably expressing hERG; higher = less effect of the substance.
Sequence of human ether-à-go-go-related gene (hERG) potassium channel (Q12809 whole entry, looked up): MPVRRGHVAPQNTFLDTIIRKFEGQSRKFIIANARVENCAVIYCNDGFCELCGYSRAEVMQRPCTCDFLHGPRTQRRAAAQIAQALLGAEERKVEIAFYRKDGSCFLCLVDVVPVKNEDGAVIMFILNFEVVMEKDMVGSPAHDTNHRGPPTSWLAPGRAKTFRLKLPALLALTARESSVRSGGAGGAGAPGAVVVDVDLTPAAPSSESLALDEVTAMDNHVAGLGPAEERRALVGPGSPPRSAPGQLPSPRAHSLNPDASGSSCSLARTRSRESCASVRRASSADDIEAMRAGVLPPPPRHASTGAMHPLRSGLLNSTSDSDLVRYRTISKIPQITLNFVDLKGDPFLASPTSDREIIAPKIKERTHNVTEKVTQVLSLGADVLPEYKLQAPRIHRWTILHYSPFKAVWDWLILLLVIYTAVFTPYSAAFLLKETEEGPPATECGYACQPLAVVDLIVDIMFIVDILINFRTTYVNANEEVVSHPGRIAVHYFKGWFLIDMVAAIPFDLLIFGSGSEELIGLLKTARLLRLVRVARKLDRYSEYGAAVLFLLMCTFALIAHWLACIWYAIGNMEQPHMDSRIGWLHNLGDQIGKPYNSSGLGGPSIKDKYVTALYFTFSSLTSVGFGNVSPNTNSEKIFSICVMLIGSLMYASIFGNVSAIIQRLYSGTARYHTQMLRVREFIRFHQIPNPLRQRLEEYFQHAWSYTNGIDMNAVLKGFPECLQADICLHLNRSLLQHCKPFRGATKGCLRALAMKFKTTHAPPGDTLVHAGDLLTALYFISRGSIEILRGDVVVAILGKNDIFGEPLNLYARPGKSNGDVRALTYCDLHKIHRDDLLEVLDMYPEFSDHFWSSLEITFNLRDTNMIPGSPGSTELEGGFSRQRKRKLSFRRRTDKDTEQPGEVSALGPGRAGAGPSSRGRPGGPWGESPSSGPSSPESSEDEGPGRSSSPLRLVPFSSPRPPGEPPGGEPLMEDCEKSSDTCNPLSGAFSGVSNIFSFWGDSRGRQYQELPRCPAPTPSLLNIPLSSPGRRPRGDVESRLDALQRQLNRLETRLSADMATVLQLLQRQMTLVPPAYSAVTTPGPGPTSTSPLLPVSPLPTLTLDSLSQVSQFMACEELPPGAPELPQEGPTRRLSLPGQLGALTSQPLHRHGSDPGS
Regarding `CCn1c2ccccc2c2cc(/C=N/n3cnnc3)ccc21`, the “hERG current change (%, negative = inhibition) at 10uM” value is -13.4%.
With `O=C(c1cccc(C(=O)N2CCN(c3ccccc3F)CC2)c1)N1CCN(c2ccccc2F)CC1`, the “hERG current change (%, negative = inhibition) at 10uM” value is -2.32%.
For `O=C(NNC(=O)c1nn(-c2ccc(F)cc2)ccc1=O)c1ccccc1Cl` the value was -5%.
For `CCCC12CN3CC(C)(CN(C1)C3c1cccs1)C2=O` (centres unmarked) the value was -7.68%; for `CSCCCN1CCCC(CO)(Cc2ccc(F)cc2)C1` (centres unmarked), -30.1%; for `O=C1CC(N2CCOCC2)=NN1c1ccc([N+](=O)[O-])cc1`, -8.54%.
For the molecule `CCOC(=O)c1c(NC(=O)CSc2nnc(Cc3ccccc3)o2)sc(C)c1C`, the “hERG current change (%, negative = inhibition) at 10uM” value is on record as 13.8%.
For the molecule `COc1cccc(NC(=O)N(Cc2cc3cc(C)cc(C)c3[nH]c2=O)CC2COCCO2)c1` (centres unmarked), the “hERG current change (%, negative = inhibition) at 10uM” value is reported as 4.85%.
On to `CC(C)CCOP(N)(=O)Oc1ccccc1Cl` (centres unmarked), for which the “hERG current change (%, negative = inhibition) at 10uM” value was 18.1%.
Next, `CN1CCN(C(CNS(=O)(=O)c2ccc(Cl)cc2)c2cccnc2)CC1` (centres unmarked): -55.6%; `O=C(NCCN1CCN(c2ccccc2)CC1)Nc1ccccc1Cl`: -43.3%.
In the case of `O=c1[nH]c(CN2CCN(C/C=C/c3ccccc3)CC2)nc2cc(Cl)ccc12`, the “hERG current change (%, negative = inhibition) at 10uM” value is given as -106%.
For `CC(Sc1ccccc1)C(=O)N(CCC#N)Cc1cccnc1` (centres unmarked) the value was 6.64%; for `O=c1[nH]c(SCc2ccc(Cl)cc2)nc2ccccc12`, 3.49%.
With `Cc1cccn2c(=O)c(C=O)c(N3CCN(C)CC3)nc12`, the “hERG current change (%, negative = inhibition) at 10uM” value is -0.442%.
Turning to `COc1ccccc1/C=N\Nc1ccccc1[N+](=O)[O-]`, the “hERG current change (%, negative = inhibition) at 10uM” value is on record as 21.7%.
Next, `N#CCCN1CCN(C(=S)c2ccc(-c3cccc(Cl)c3)o2)CC1`: -59.9%; `COc1ccc(C(=O)OCC(=O)Nc2c(C)n(C)n(-c3ccccc3)c2=O)cc1OC`: 16.5%.
For the molecule `O=C(COC(=O)c1ccccn1)Nc1ccc2c(c1)OCO2`, the “hERG current change (%, negative = inhibition) at 10uM” value was -65.5%.
Next, `COC(=O)CSc1nnc(-c2ccco2)n1Cc1ccco1`: -26.8%.
For `CCCCSc1nc(CCC)cc(=O)[nH]1` the value was -7.39%.
For the molecule `COc1cc(/C=C/C(=O)OCC(=O)N2CCN(C(=O)c3ccco3)CC2)ccc1O`, the “hERG current change (%, negative = inhibition) at 10uM” value is reported as 2.55%.
Next, `O=C(O)c1ccccc1C(=O)NCCCn1ccnc1`: 18.4%; `Cc1ccccc1OCC(O)Cn1c(NCc2ccco2)nc2c1c(=O)[nH]c(=O)n2C` (centres unmarked): 4.8%; `C/C(=N\NC(=O)c1nnn(-c2nonc2N)c1-c1cccs1)c1ccc(C)cc1`: -0.452%.
In the case of `Cc1ccc(CN2CCN(CC(=O)O)C2=O)cc1`, the “hERG current change (%, negative = inhibition) at 10uM” value is 41.5%.
For `CCN1CCN(c2ccc(S(=O)(=O)N3CCCCC3)cc2NC(=O)Cc2c(F)cccc2Cl)CC1` the value was -8.09%.
As to `Cc1cccn2c(=O)c(/C=C(\C#N)C(=O)NCc3ccco3)c(N3CCCCC3)nc12`, the “hERG current change (%, negative = inhibition) at 10uM” value is given as -37.8%.
For `COCCN1CN=C(NS(=O)(=O)c2ccc(C)cc2)NC1` the value was 16.3%.
As to `Cc1c(Cl)cccc1NC(=S)NC1CCCC1`, the “hERG current change (%, negative = inhibition) at 10uM” value came to -5.1%.
For `CC(=O)Nc1nc(N)n(-c2ccccc2)n1` the value was 3.2%; for `COc1cc(-c2cc(C(=O)Nc3nc4ccccc4s3)c3ccccc3n2)cc(OC)c1OC`, 35.9%.
Regarding `O=C(COC(=O)c1ccc2c(c1)S(=O)(=O)N=C1CCCCCN12)NCCc1ccc(F)cc1`, the “hERG current change (%, negative = inhibition) at 10uM” value is on record as -3.75%.
For the molecule `Cc1ccc(-c2nnn(CC(=O)N(c3ccccc3F)C(CC(C)C)C(=O)NCC3CCCO3)n2)cc1` (centres unmarked), the “hERG current change (%, negative = inhibition) at 10uM” value is recorded as -13%.
In the case of `CC#C[C@@H](CC)c1ccc2ccn(C)c2c1`, the “hERG current change (%, negative = inhibition) at 10uM” value was -4.51%.
For `CC(=O)c1ccc(OCC(=O)N(C2CCCCC2)C2CCS(=O)(=O)C2)cc1` (centres unmarked) the value was -2.18%; for `O=C(Nc1nncs1)Oc1ccccc1`, 8.98%; for `O=C(N/N=C\c1ccccn1)c1ccccc1O`, 11%.
Consider `Cc1nc(C(=O)Nc2ccc(F)cc2)nn1-c1ccc([N+](=O)[O-])cc1`, for which the “hERG current change (%, negative = inhibition) at 10uM” value is reported as -67.4%.
For `CC(=O)Nc1ccc(S(=O)(=O)N2CCC(N3CCCC3)CC2)cc1` the value was 13.2%.
As for `Cn1nccc1C(=O)NC1CC(C)(C)Cc2c1cnn2-c1ccc(F)cc1` (centres unmarked), the “hERG current change (%, negative = inhibition) at 10uM” value is recorded as -61.4%.
Regarding `O=C(c1ccc(OC2CCN(Cc3ccc(C(F)(F)F)cc3)CC2)cc1)N1CCCCC1`, the “hERG current change (%, negative = inhibition) at 10uM” value was -57.2%.
For `COc1ccc(CCNCC(O)COc2c(C)cccc2C)cc1OC.O=C(O)C(=O)O` (centres unmarked) the value was 6.84%; for `CC(C)C(c1nnnn1Cc1ccc(F)cc1)N1CCN(C(=O)c2ccco2)CC1` (centres unmarked), -49.1%; for `O=C(Nc1cccc(Cl)c1N1CCOCC1)c1ccco1`, -8.08%.
For `CCOC(=O)Cc1csc(NC(=O)CCNS(=O)(=O)c2ccc3c(c2)CCC(=O)N3)n1` the value was 9.62%.
For `CCCCCNC(=O)Cc1ccc(S(=O)(=O)N2CCOCC2)s1` the value was -5.94%; for `O=C(NC1CC1)C1=C[C@@H](c2ccc(C(F)(F)F)cc2)C[C@@H](OCc2ccc(CO)cc2)O1`, -63.2%; for `CCn1nc(C)c(CN2CCC(C(=O)Nc3cccc(-c4cccc(F)c4)c3)CC2)c1C`, -67%.
On to `Cn1c(Cc2ccccc2)nnc1SCC(=O)Nc1ccc2c(c1)OCO2`, for which the “hERG current change (%, negative = inhibition) at 10uM” value was determined as 5.64%.
For `CCC(C)(C)NC(=O)C(c1ccc(OC)cc1)N(C(=O)CCC(=O)Nc1cc(C)on1)c1ccc(OC)cc1OC` (centres unmarked) the value was -7.89%.
Next, `COc1ccc(CCNC(=O)C2CC(c3cccc([N+](=O)[O-])c3)=NO2)cc1` (centres unmarked): -21.8%; `CCOC(=O)Cc1csc(NC(=O)CCCN2C(=O)c3ccccc3C2=O)n1`: 12.2%; `CCN(CC)S(=O)(=O)c1ccc2c(c1)N(CC(=O)N1CCCC1)C(=O)CO2`: -5.64%.
For `O=S(=O)(c1ccc(F)cc1)N1CCN(c2ccccc2)CC1` the value was -6.53%; for `CC[n+]1c(/C=C/N(C)c2ccccc2)n(-c2ccccc2)c2ccc(-c3nc4ccccc4s3)cc21.[I-]`, -81.1%; for `O=C(CN(C(=O)Cn1nnc(-c2cccs2)n1)c1ccc2c(c1)OCCO2)NC1CCCCC1`, -13.2%.
Turning to `CN(Cc1ccc(C(F)(F)F)cc1)C(=O)c1ccc(Oc2ccccc2)cc1`, the “hERG current change (%, negative = inhibition) at 10uM” value was 13.1%.
For `CCC(=O)N1CCC2(CC1)Oc1ccc(Cl)cc1C(=O)C21CC(c2cccnc2)=NO1` (centres unmarked), the “hERG current change (%, negative = inhibition) at 10uM” value was -15.1%.
Take `Cc1c2cnn(CC(=O)N3CCC4(CC3)OCCO4)c(=O)c2c(C)n1Cc1ccc(F)cc1`: the “hERG current change (%, negative = inhibition) at 10uM” value is given as -7.31%.
As to `O=C(Oc1ccccc1)n1c(=S)oc2ccccc21`, the “hERG current change (%, negative = inhibition) at 10uM” value is on record as 12.2%.
For `CC(C)(C)c1ccc(OCC(O)CN2CCCC2)cc1.Cl` (centres unmarked) the value was -35.7%.
For `Cc1ccc(CN=c2c([N+](=O)[O-])nn(-c3cccc(C)c3)n2O)cc1` the value was -32.7%; for `O=C(CSc1ccccc1F)OCC(=O)N1CCN(C(=O)c2ccco2)CC1`, -27.2%.
For `Cc1cc(Nc2c(C)n(C)n(-c3ccccc3)c2=O)n2c(nc3ccccc32)c1C#N` the value was -73.6%; for `Cc1nn(C)c(C)c1S(=O)(=O)N1CCCC(C(=O)NCCc2ccc(Cl)cc2)C1` (centres unmarked), -0.523%; for `COc1ccc(OC)c(/C=N/n2c(COc3ccccc3)n[nH]c2=S)c1`, 12.2%.
`CC12CCC(C(=O)NCCN3CCCCC3)(CC1=O)C2(C)C` (centres unmarked): the “hERG current change (%, negative = inhibition) at 10uM” value was determined as -2.12%.
Next, `CC1(C)CC(=O)C(Sc2ccccc2)=C(O)C1`: 15.8%; `CCCCc1cc(O)c(CCCC)c(O)c1`: -34.1%.
For `COc1ccc(NC(=O)NC2(C(=O)N3CCCC3)CCCCC2)cc1` the value was 22%.
For `O=C(NCCN1CCN(Cc2ccccc2)CC1)c1ccc(CS(=O)(=O)c2ccc(Br)cc2)o1` the value was -79.8%; for `CN(C)CCNC(=O)/C(=C/c1ccc(-c2cccc(Cl)c2)o1)NC(=O)c1ccccc1`, -72%.
As to `CCCCNC(=O)CCc1nc2cccnc2n1Cc1ccccc1`, the “hERG current change (%, negative = inhibition) at 10uM” value was -51.7%.
For `CSC1=N/C(=C\c2ccccc2F)C(=O)S1` the value was -3.24%.
Next, `Cc1ccc(NC(=O)NCCN2CCN(c3ccccc3)CC2)cc1Cl`: 16.7%; `CCn1c(SCC(=O)Nc2cc(C)on2)nnc1-c1ccco1`: -4.87%.
For the molecule `COc1ccc2cc(CN(C(=O)Nc3ccccc3OC)C3CCCC3)c(=O)[nH]c2c1`, the “hERG current change (%, negative = inhibition) at 10uM” value amounted to -46.9%.
For `Cn1c(=O)[nH]c(=O)c2c1nc(SCC(=O)O)n2CCCc1ccccc1` the value was 3.89%.
For `Cc1ccc(S(=O)(=O)CCC(=O)OCC(=O)c2c[nH]c3ccccc23)cc1` the value was -8.93%; for `Cc1ccccc1OC(C)C(=O)NCCC1=CCCCC1` (centres unmarked), -1.85%; for `Cc1c(OCC(=O)NCCCn2ccnc2)ccc2c3c(c(=O)oc12)CCC3`, -26.7%.
As for `COc1ccccc1N1CCN(C2CCN(S(=O)(=O)c3ccc(C)cc3)CC2)CC1`, the “hERG current change (%, negative = inhibition) at 10uM” value amounted to -36.4%.

(Values after PMC4336329 (PLoS ONE, 2015).)
